Tgondii IFNg – T. gondii growth inhibition under IFN-gamma; Toxoplasma gondii growth in IFN-gamma-treated host cells; active compounds read low; activity change, negative = inhibition, % (test concentration not listed); hit rate 3.8% among 69,000; AID 1259416; in the data active means activity change below about -70%, passing the limit was not always enough;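 further: host cells are HeLa cells infected with Toxoplasma gondii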
* marks the source's active call; other numbers are inactive results; i = inactive; ! = repeats disagree. The full list was thinned out, with hits kept by preference.

SMILES	Tgondii IFNg
O=C(NCC1CC1)c1c(O)c2cccnc2n(Cc2ccccc2)c1=O	-92*
N[C@]1(C(=O)O)CC[C@@H](C(=O)O)C1 (racemic)	11
Cc1ccc2c(c1)C1CN(C)CCC1N2C(=O)Nc1cccc(Cl)c1 (stereo not given)	-40
O=C(Nc1ccc(Cl)cc1)c1cc2cccnc2n(Cc2ccc(F)cc2)c1=O	0
O=C(NCc1ccccc1Cl)c1cc2cccnc2n(Cc2ccccc2)c1=O	-3
CC(C)=CCC[C@]1(C)C=Cc2c(O)c3c(c(CC=C(C)C)c2O1)O[C@]12C(=C[C@@H]4C[C@H]1C(C)(C)O[C@@]2(CC=C(C)C(=O)O)C4=O)C3=O	-85*
COc1ccc(/C=C/c2cc(O)cc(O)c2)cc1	132
COc1ccc(C)cc1NC(=O)c1c(O)c2cccnc2n(Cc2ccccc2)c1=O	45
CN1Cc2ccccc2[C@@H]2c3cccc4[nH]cc(c34)C[C@H]21	-78*
O=C(O)CN1CCCC2(COCCN(Cc3ccccn3)C2)C1 (stereo not given)	3
CC(C)CN1CCC2(COCc3cnc(N(C)C)nc32)C1 (stereo not given)	6
O=C(Nc1ccccc1Cl)c1c(O)c2cccnc2n(Cc2ccccc2)c1=O	25
Cn1cc(C(=O)C(=O)N[C@H]2CN3CCC2CC3)c2ccccc21	-80*!
FC(F)(F)CCN1C[C@H]2CCC[C@@H](CNc3ncccn3)[C@@H]2C1	12
Cc1c(Cl)cccc1NC(=O)c1cc2cccnc2n(Cc2ccccc2F)c1=O	59
COCCN1CCC2(COCc3cnc(N4CCOCC4)nc32)C1 (stereo not given)	-91*
C=CCOC1C2CCC1N(Cc1ccccn1)CCO2 (stereo not given)	-92*
O=C(NCc1ccc(Cl)cc1)c1c(O)c2cccnc2n(Cc2ccccc2)c1=O	-98*
CN1CCN(C(=O)Cc2ccc(O)c(Cl)c2)CC1C(=O)O (stereo not given)	3
C#CCOC(=O)C1=CCCN(C)C1	16
O=C(N[C@H]1CN2CCC1CC2)c1ccc(Cl)cc1	-23
COc1ccc(N2C(=O)NC(=O)C3(Cc4cccc(F)c4N4CCC(c5ccccc5)CC43)C2=O)cc1 (stereo not given)	-99*
Cc1nc(CN2C[C@H](c3ccccc3)[C@@H]3[C@H]2C2CCN3CC2)co1	1
O=C(NCC1CCOCC1)c1cnc(Nc2ccc(Cl)cc2Cl)nc1C(F)(F)F	-74*
Cc1cccc(NC(=O)c2cc3cccnc3n(Cc3ccccc3F)c2=O)c1	10
SMILES	Tgondii IFNg
COc1cccc(CNC(=O)c2cc3cccnc3n(Cc3ccc(F)cc3)c2=O)c1	-25
CC(=O)OCC(=O)[C@H]1CC[C@H]2[C@@H]3CC[C@H]4C[C@H](O)CC[C@]4(C)[C@H]3C(=O)C[C@]12C	2
COc1ccccc1CNC(=O)c1cc2cccnc2n(Cc2ccc(F)cc2)c1=O	92
c1ccc(C(Cn2cnnc2)N2CCOCC2)nc1 (stereo not given)	9
CN1CCN(Cc2nccs2)Cc2cccnc21	-12
C[C@H]1CCC/C=C/[C@@H]2C[C@H](O)C[C@H]2[C@H](O)/C=C/C(=O)O1	-77*
c1cncc(CN2CCC3(CC2)COCCN3CC2CC2)c1	114
CN1C(=O)CN=C(c2ccccc2)c2cc(Cl)ccc21	-2
FC(F)(F)c1ccc(C2C3C(=NN2c2cc(Cl)ccc2Cl)C2CCN3CC2)cc1 (stereo not given)	139
O=C(c1cc(F)ccc1F)C1CCCN(Cc2ccsc2)C1 (stereo not given)	14
CC1=CC(=O)c2c(O)cccc2C1=O	8
CN(C)C(=O)CN1CCC2C1CC(=O)N2Cc1cccnc1 (stereo not given)	6
CC(C)Cc1cc(C(=O)N2CCC3(CC2)C(=O)NCCN3C)on1	-42
CS(=O)(=O)N1CCC2(c3ccccc3)CCNCC12 (stereo not given)	2
C/C(=C\c1csc(C)n1)[C@@H]1C[C@@H]2O[C@@H]2CCC[C@H](C)[C@H](O)[C@@H](C)C(=O)C(C)(C)[C@@H](O)CC(=O)O1	-68
CC(C)NCC(O)c1ccc([N+](=O)[O-])cc1 (stereo not given)	14
CC(=O)OC1CCC2(C)C(=CCC3C2CCC2(C)C(OC(=O)c4ccccc4)CCC32)C1 (stereo not given)	18
O=C(NCc1ccc(F)cc1)c1cc2cccnc2n(Cc2ccc(Cl)cc2)c1=O	-37
COCC12CCCOC1CCN(CC1CC1)C2 (stereo not given)	25
C=C[C@H]1CN2CC[C@H]1C[C@@H]2[C@@H](OC(=O)OCC)c1ccnc2ccc(OC)cc12	3
CC(Cc1ccccn1)N(C)Cc1ccc2c(c1)OCCO2 (stereo not given)	5
N#CC(C#N)=Cc1ccc(O)c(O)c1	0
CN(C)c1ncc2c(n1)C1(CCN(CC3CC3)C1)COC2 (stereo not given)	-35
CCn1c(C2CCCNC2)nn(CC(F)F)c1=O (stereo not given)	-9
CC12CC[C@H]3[C@@H](CCC4(O)C[C@H](O)CCC34/C=N/NC(=O)Cc3ccccc3)C1(O)CCC2C1=CC(=O)OC1 (stereo not given in full)	-10
SMILES	Tgondii IFNg
COc1ccccc1CCNC(=O)c1cc2cccnc2n(Cc2ccccc2F)c1=O	30
C[C@@H]1O[C@@H](O[C@@H]2C[C@@H](O)[C@]3(CO)[C@H]4[C@H](O)C[C@]5(C)[C@@H](C6=CC(=O)OC6)CC[C@]5(O)[C@@H]4CC[C@]3(O)C2)[C@H](O)[C@H](O)[C@H]1O	-81*
CNc1ccccc1C(=O)O	-4
CCN(C(C)=O)c1cccc(-c2ccnc3c(C#N)cnn23)c1	-19
c1cnc(NC2COC3(CCCN(CC4CCOCC4)C3)C2)nc1 (stereo not given)	2
COCc1cncc2c1CCN(S(=O)(=O)C1CC1)C2	16
O=C(Nc1ccncc1)C(=O)c1cn(Cc2ccc(Cl)cc2)c2ccccc12	-78*
CCN1CCN(C(=O)Cc2ccc(Nc3ncc(F)c(Nc4ccc(C(=O)Nc5ccccc5Cl)cc4)n3)cc2)CC1	-73*
O=C(CN1C2CCC1CC(O)(c1ccccn1)C2)NC1CCCCC1 (stereo not given)	15
N#Cc1cccc(N2CCCC3(CNCCO3)C2)n1 (stereo not given)	-38
ClC=C(Cl)Cl	22
COC(=O)C[C@@](O)(CCC(C)(C)O)C(=O)O[C@@H]1C(OC)=C[C@]23CCCN2CCc2cc4c(cc2[C@@H]13)OCO4	-84*
COCc1cncc2c1CCN(C1CCOC1)C2 (stereo not given)	-109*
c1ccc(CN2CC3(CCN(c4ncccn4)C3)C2)cc1	24
COc1ccc(Cl)cc1NC(=O)c1c(O)c2cccnc2n(Cc2ccccc2)c1=O	132
c1nc(N2CCOCC2)nc2c1COCC21CCN(CC2CC2)C1 (stereo not given)	-7
O=C(NCCC(c1ccccc1)c1ccccc1)c1cc2cccnc2n(Cc2ccccc2)c1=O	10
COCCN1C[C@H]2CN(c3ccc(C)nn3)CCC[C@]2(C(=O)O)C1	-4
C/C=C/c1ccc([C@@H]2[C@@H](CO)N3CCCCN(C(=O)Cc4cccnc4)C[C@H]23)cc1	12

Screens deposited in PubChem by Broad Institute.
